From PubChem
D2 PAM-1 – positive allosteric modulators of human D2 dopamine receptor; AID 485347; potentiation, % at 10 µM; 340,000 compounds, 0.34% hits; HEK293 T-REx D2, calcium flux, EC20 dopamine potentiation;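 active means potentiation over 3 SD above the plate norm, cut at about 30% in these data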
Target sequence (P14416 whole entry, looked up): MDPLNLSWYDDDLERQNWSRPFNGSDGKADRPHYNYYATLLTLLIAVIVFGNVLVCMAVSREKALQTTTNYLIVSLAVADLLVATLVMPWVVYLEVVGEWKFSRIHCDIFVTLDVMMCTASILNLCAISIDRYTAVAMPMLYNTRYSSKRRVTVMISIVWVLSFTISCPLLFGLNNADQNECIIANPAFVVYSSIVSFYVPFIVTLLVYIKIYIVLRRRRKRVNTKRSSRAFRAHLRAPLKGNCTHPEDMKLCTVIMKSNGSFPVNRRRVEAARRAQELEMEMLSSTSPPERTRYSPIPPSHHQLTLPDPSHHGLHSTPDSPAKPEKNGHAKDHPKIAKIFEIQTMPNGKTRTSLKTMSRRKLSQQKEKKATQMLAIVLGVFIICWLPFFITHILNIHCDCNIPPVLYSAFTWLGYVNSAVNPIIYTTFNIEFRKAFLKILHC
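Using a no-wash calcium dye in inducible, force-coupled HEK293 Trex cells expressing D2, we tracked fluorescence each second for 180 s after compound, then for 180 s after EC20 dopamine to detect augmented signalling.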
D2 ag-1 – activates the human D2 dopamine receptor; AID 485358; P14416; 340,000 compounds, 0.53% hits; activation, % at 2 µM; HEK293 T-REx D2 cells, calcium flux agonist mode;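 active means activation over 3 SD above normal in the single-dose calcium agonist read, cut at about 30% in these data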
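In this primary screen, compounds producing a positive calcium signal within 180 s of addition to tetracycline-induced, force-coupled HEK293 Trex D2 cells are flagged; cells are dye-loaded with a no-wash calcium kit beforehand.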
D2 PAM-2 – human D2 receptor positive allosteric modulation; DiscoveRx D2 beta-arrestin cells, luminescence, 90 min; 100% = 57 uM dopamine signal; AID 624464; potentiation, % (no concentration beside the values); 360,000 compounds, 0.23% hits; P14416; in the data active means potentiation above about 50%; inconclusive means mostly about 30% to 49%
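PathHunter beta-arrestin assay in DiscoveRx D2 cells. Compounds were added with an EC20 of dopamine (50 nM final) for 90 min at 37 deg C. Luminescence was read 1 h after detection reagent, with 57 uM dopamine as the EC100 control.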
D2 antagonist – D2 dopamine receptor (human) antagonism | P14416 | HEK293 TREx D2 cells, calcium flux, dopamine EC80 | inhibition, % at 10 µM | 340,000 compounds, 2% hits | AID 485344; in the data active means inhibition above about 30%; inactive means below that, where a call was filed
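In this primary screen, negative modulation is detected by tracking calcium flux after an EC80 dopamine challenge in inducible HEK293 T-REx D2 cells preexposed to test compound for 180 s.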
D2 ag-2 – activates the human D2 dopamine receptor; 360,000 compounds, 0.084% hits; DiscoveRx PathHunter D2 beta-arrestin, luminescence, 90 min; 100% = 57 uM dopamine signal; P14416; activation, % (test concentration not listed); in the data active means activation above about 40%; inconclusive means between about 15% and that limit
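DiscoveRx PathHunter D2 beta-arrestin cells (2,100/well) attached overnight, then compound-stimulated 90 min at 37 C in HBSS/10 mM HEPES/0.1% Tween-20 buffer; beta-galactosidase complementation read by luminescence after 1 h at ambient temperature. Dopamine 57 uM final (EC100) as control.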
Of the large screens only hits and unclear results are named; the others gave an inactive call; ! = not active in a repeat. A selection: hits, their analogues and other compounds. The true share with any hit is near 2.4%.

Cn1c(=O)cc(OCC(=O)NCCCN2CCN(c3cccc(Cl)c3)CC2)c2ccccc21	D2 ag-1 69, D2 antagonist 77
CN(C)S(=O)(=O)c1cccc(NC(=O)CNCC2CCCCC2)c1	D2 antagonist 55
Cc1occc1C(=O)NNC(=O)c1ccccc1C(=O)O	D2 antagonist 31
Cc1cccc(OCCSc2nc3ccc(NC(=O)c4cccs4)cc3s2)c1	none (no result: D2 PAM-2, D2 antagonist, D2 ag-2)
COc1ccc(OC)c(NC(=O)NCCN2CCN(c3ccccc3)CC2)c1	none
CCc1cccc(CC)c1NC(=O)c1ccccc1	none
CCC(OC(=O)c1ccco1)C(=O)NCc1ccc(C)cc1 (stereo unspecified)	D2 antagonist 66
C/C(CC(=O)Nc1ccc2c(c1)OCCO2)=N\NC(=O)COc1ccccc1C	none
COC(=O)c1[nH]c2cccc(C)c2c1NC(=O)CN1CCN(C(=O)c2ccco2)CC1	none
O=C1c2oc3ccccc3c(=O)c2C(c2cccnc2)N1CCCN1CCOCC1 (stereo unspecified)	D2 antagonist 34.6
Cc1cccc(Cn2nnc3c2C(=O)c2ccccc2C3=O)c1	D2 PAM-2 71
CCc1ccc(NC(=O)COc2cccc(-n3cnnn3)c2)cc1	D2 antagonist 37
O=C(CCN1CCN(c2ccc(Cl)cc2)CC1)Nc1ccccc1F	D2 antagonist 35.9
O=C(NCc1ccccc1)c1cc(-c2cccs2)on1	none (no result: D2 PAM-1, D2 ag-1, D2 antagonist)
NC(=S)N/N=C/c1ccc2ccccc2c1	D2 antagonist 48.1
CC1CCC2(CC1)NC(=O)c1ccccc1O2 (stereo unspecified)	D2 PAM-1 31.6
CCCCNC(=O)[C@@](CC)(ONc1ccccc1C(F)(F)F)c1cccc2ccccc12	none
O=C(NCc1cccc(Br)c1)c1ccc(-n2cnc3cccnc32)cc1	none (no result: D2 PAM-2, D2 antagonist, D2 ag-2)
COc1cc(C)nc(NCc2ccccc2)n1	none
CCc1ccc(-c2cc(C)no2)cc1S(=O)(=O)NCCc1ccccc1	D2 antagonist 30.4
CCCn1c(Nc2ccccc2)nc2ccccc21	none
CCOCc1cc(CN2CCN(c3ccccc3OC)CC2)c(O)c2ncccc12	none (no result: D2 PAM-2, D2 antagonist, D2 ag-2)
COc1ccc(Cc2nc(-c3ccc(Br)cc3)no2)cc1	D2 antagonist 31
Cc1cccc(C(=O)NC(=O)Nc2ccc(-n3nc(C(F)(F)F)cc3C(F)(F)F)cc2)c1	none (no result: D2 PAM-2, D2 antagonist, D2 ag-2)
CCOC(=O)N1CCC(NCCNC(=O)c2ccc(F)c(F)c2)CC1	D2 antagonist 59.1
COc1ccc(Nc2ncnc3c2nc2n3CCCC2)cc1Cl	none (no result: D2 PAM-2, D2 antagonist, D2 ag-2)
Cc1ccccc1C(=O)NCCCNC(=O)c1ccccn1	D2 PAM-1 31
CCOC(=O)C1(CCc2ccccc2)CCN(Cc2nccn2CC)CC1	none
COC(=O)CCC(=O)OC	none (no result: D2 PAM-1, D2 ag-1, D2 antagonist)
O=C(C1CCC1)N1CCCc2cc(S(=O)(=O)Nc3ccc(F)cc3)ccc21	none (no result: D2 PAM-2, D2 antagonist, D2 ag-2)
C#Cc1ccc(CN2CCC(Oc3ccc(C(=O)NCc4ccccn4)cc3)CC2)cc1	D2 antagonist 36
COc1ccc(C(=O)Nc2c3c(nn2C(C)(C)C)CS(=O)(=O)C3)cc1OC	D2 antagonist 35
CCOc1ccc(NC(=O)Cn2cc(C(=O)c3ccc(CC)cc3)c(=O)c3cc(C)ccc32)cc1	none (no result: D2 PAM-2, D2 antagonist, D2 ag-2)
CCOc1ccccc1C(=O)NC1CCN(Cc2ccccc2)CC1	D2 antagonist 89
Cc1cc(C)c2c(=O)[nH]c(SCC(=O)N(C)C)nc2n1	D2 PAM-1 37
COc1ccc(OC)c(-c2cc(C(=O)Nc3cccc(Cl)c3C)no2)c1	none (no result: D2 PAM-2, D2 antagonist, D2 ag-2)
COc1ccccc1CNC(=O)C1CCN(S(=O)(=O)c2ccc(N3CCCC3=O)cc2)CC1	D2 antagonist 37
COc1cccc(CC(=O)Nc2ccccc2C(=O)N2CCOCC2)c1	none
Cc1nc2ccc(S(=O)(=O)NC(C(=O)N3CCN(c4cccc(Cl)c4)CC3)C(C)C)cc2s1 (stereo unspecified)	none (no result: D2 ag-1, D2 PAM-2, D2 antagonist, D2 ag-2)
C/C(Cc1ccccc1)=N\NC(=O)CNC(=O)COc1ccccc1	none
CCc1nnc(NC(=O)C2CCCN(c3nc(C)cc(C)n3)C2)s1 (stereo unspecified)	none
COc1ccc(-c2cc(C(=O)NCc3ccc(Cl)cc3)no2)cc1OC	none
O=C(N=NC(=O)c1ccc2c(O)n(C3CCCCC3)c(O)c2c1)c1cccnc1	D2 PAM-1 40
COc1ccc(-c2nc(C)c(CCNS(=O)(=O)c3cc(C)c(C)cc3C)s2)cc1	none (no result: D2 PAM-2, D2 antagonist, D2 ag-2)
O=C(NCCc1ccccc1Cl)c1ccc2c(=O)n(-c3ccccc3)c(=O)[nH]c2c1	none (no result: D2 PAM-1, D2 PAM-2, D2 antagonist, D2 ag-2)
COc1ccccc1N1CCN(C(=O)C2CCN(S(=O)(=O)c3ccc4c(c3)CC(C)N4C(C)=O)CC2)CC1 (stereo unspecified)	none
Cc1cc2nc(/C(C#N)=C/c3ccncc3)[nH]c2cc1C	D2 antagonist 36
O=C(O)CCCCCNS(=O)(=O)c1cccc2c1C(=O)c1ccccc1C2=O	D2 PAM-2 76.3
O=C(c1cc(-c2ccccc2Cl)on1)N1CCN(C(=O)c2ccco2)CC1	none
Cn1c(-n2cccc2)c(-c2c(-c3ccccc3)[nH]c3c2c(=O)n(C)c(=O)n3C)c(=O)n(C)c1=O	none (no result: D2 PAM-2, D2 antagonist, D2 ag-2)
Cc1cc(OCC(=O)OCC(=O)N2CCc3ccccc3C2)ccc1Cl	D2 PAM-1 36
CCOc1ccc(N(C(=O)c2snc(C(N)=O)c2N)C(C(=O)NC2CCCC2)C(C)C)cc1 (stereo unspecified)	D2 PAM-1 31
COc1ccc(OC)c(N(C(=O)c2snc(C(N)=O)c2N)C(C(=O)NCc2ccccc2)c2ccc(O)cc2)c1 (stereo unspecified)	D2 antagonist 43
CCC(=O)NNc1nc2c(F)cc(F)cc2s1	D2 antagonist 39.5
O=C(Nc1cccc([N+](=O)[O-])c1)C1CC(=O)N(C2CCCCC2)C1 (stereo unspecified)	D2 antagonist 31
COc1ccc(CNC(=O)N2CCc3ccccc3C2)cc1	D2 antagonist 34
Cc1ccc(S(=O)(=O)NC(C)C(=O)NC(C)c2cccs2)cc1 (stereo unspecified)	D2 PAM-1 31.9
Cc1ccc(N(C(=O)c2sc(C)nc2C)C(C(=O)NCc2ccco2)c2ccccc2)cc1 (stereo unspecified)	D2 antagonist 44
COc1ccccc1C1CCN(c2cc(O)ccc2[N+](=O)[O-])CC1	D2 antagonist 34
CC(C)c1ccc(NC(=O)CN2C(=O)COc3ccc(S(=O)(=O)N4CCCCC4)cc32)cc1	none (no result: D2 PAM-2, D2 antagonist, D2 ag-2)
COc1cccc(C(=O)N2c3nc(-c4ccco4)nn3C3(CCCCC3)[C@@H]3CCCC[C@@H]32)c1	none (no result: D2 PAM-2, D2 antagonist, D2 ag-2)
